Test results published in PubChem BioAssay (NCI).
About 83,000 compounds went through this panel and 20% of them were active in at least one assay; those are over-represented in the sample as a whole.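 96-well plates, one dose, 48 hours. Percent growth reported; active if below 10.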 Values without a mark were called inactive. Calls of active or inactive are those of the source.

What was measured:
Experiment in all cases: NCI-60 one-dose screen, 48 h (100 = growth as untreated, 0 = no growth, -100 = all killed)
Conditions in all cases: 10 µM unless noted
[1] = tested on: NCI-H23 lung
[2] = tested on: NCI-H226 lung
[3] = tested on: NCI-H322M lung
[4] = tested on: HOP-62 NSCLC
[5] = tested on: NCI-H460 lung
[6] = tested on: HOP-92 NSCLC
[7] = tested on: NCI-H522 lung
[8] = tested on: A549/ATCC NSCLC
[9] = tested on: 786-0 renal
[10] = tested on: COLO 205 colon

## O=C1/C(=C/c2ccc([N+](=O)[O-])cc2)COc2ccc(O)c(O)c21
[1]
  growth: 11.1%
[2]
  growth: 50.9%
[3]
  growth: 42.7%
[4]
  growth: 4.16% (active)
[5]
  growth: -17.2% (active)
[6]
  growth: -4.37% (active)
[7]
  growth: -52.7% (active)
[8]
  growth: 34.5%
[9]
  growth: -60.5% (active)
[10]
  growth: 16.3%

## CC(C)c1ccc(NC(=O)Cc2ccc(Nc3ncnc4cc(-c5cnn(CCN(C)C)c5)ccc34)cc2)cc1
[1]
  growth: -61.7% [30 µM] (active)
[2]
  growth: 50.6% [30 µM]
[3]
  growth: -99.7% [30 µM] (active)
[4]
  growth: -0.67% [30 µM] (active)
[5]
  growth: -90.5% [30 µM] (active)
[6]
  growth: -45.3% [30 µM] (active)
[7]
  growth: -45.3% [30 µM] (active)
[8]
  growth: -35.7% [30 µM] (active)
[9]
  growth: -59.1% [30 µM] (active)
[10]
  growth: -46.7% [30 µM] (active)

## O=C(Nc1ccc(N2CCCCC2)c(Cl)c1)c1ccc(Br)o1
[1]
  growth: 81.3%
[2]
  growth: 82.1%
[3]
  growth: 115%
[4]
  growth: 109%
[5]
  growth: 69.4%
[6]
  growth: 105%
[7]
  growth: 87.2%
[8]
  growth: 82.5%
[9]
  growth: 97.6%
[10]
  growth: 103%

## CCOC(=O)c1ccc(-c2ccc3cc(OC)ccc3c2)nc1C
[1]
  growth: 93%
[2]
  growth: 116%
[3]
  growth: 90.3%
[4]
  growth: 107%
[5]
  growth: 103%
[6]
  growth: 104%
[7]
  growth: 72.7%
[8]
  growth: 95.4%
[9]
  growth: 85.7%
[10]
  growth: 105%

## N#Cc1c(N)nc2c(nnn2-c2cccc(C(F)(F)F)c2)c1N
[1]
  growth: 86.6%
[2]
  growth: 92.4%
[3]
  growth: 89.8%
[4]
  growth: 80.5%
[5]
  growth: 95.9%
[6]
  growth: 77.6%
[7]
  growth: 75.2%
[8]
  growth: 78%
[9]
  growth: 101%
[10]
  growth: 104%

## O=C1c2cccc3c(-c4ccc(-c5nc6c7ccccc7c7ccccc7c6[nH]5)cc4)ccc(c23)C(=O)N1CCN1CCNCC1
[1]
  growth: 83.3%
[2]
  growth: 94.9%
[3]
  growth: 75.3%
[4]
  growth: 62.1%
[5]
  growth: 41.2%
[6]
  growth: 86.2%
[7]
  growth: 91.8%
[8]
  growth: 70.7%
[9]
  growth: 52.4%
[10]
  growth: 61.9%

## COc1ccc(C(=O)/C=C/c2cc3c(c(OC)c2)OCC(=O)N3)cc1
[1]
  growth: 58.5%
[2]
  growth: 87.6%
[3]
  growth: 87.8%
[4]
  growth: 87.4%
[5]
  growth: 9.81% (active)
[6]
  growth: 39.5%
[7]
  growth: 46.4%
[8]
  growth: 78%
[9]
  growth: 14.5%
[10]
  growth: 77%

## COc1ccc(OC)c(/C=C2\COc3ccc(O)c(O)c3C2=O)c1
[1]
  growth: 48.9%
[2]
  growth: 85.2%
[3]
  growth: 54.3%
[4]
  growth: 30.2%
[5]
  growth: 4.53% (active)
[6]
  growth: 56.7%
[7]
  growth: -33.4% (active)
[8]
  growth: 48.1%
[9]
  growth: 22.4%
[10]
  growth: 95.3%

## CN1CCN(C2=C(Cl)C(=O)c3ccccc3C2=O)CC1
[1]
  growth: 55.5%
[2]
  growth: 94.2%
[3]
  growth: 97.4%
[4]
  growth: 94.9%
[5]
  growth: 92.3%
[6]
  growth: 102%
[7]
  growth: 25.1%
[8]
  growth: 81.4%
[9]
  growth: 84.7%
[10]
  growth: 81.4%

## CO/C(=C1/NC(=O)C(Cc2ccc(O)c(Br)c2)N(C)C(=O)C(C)NC(=O)CCC/C=C(\C)CCC(C)OC1=O)c1ccccc1 (stereo not given)
[1]
  growth: 25.1%
[2]
  growth: -33.9% (active)
[3]
  growth: -34.3% (active)
[4]
  growth: -19.7% (active)
[5]
  growth: -22.1% (active)
[6]
  growth: -53.9% (active)
[7]
  growth: -61.1% (active)
[8]
  growth: -49.5% (active)
[9]
  growth: -35.6% (active)
[10]
  growth: 7.23% (active)

## COc1cc(NC(=O)c2cccc(-c3cc(=O)c4c(O)c(OC)c(OC)cc4o3)c2)cc(OC)c1OC
[1]
  growth: 34.9%
[2]
  growth: 7.69% (active)
[3]
  growth: 74.4%
[4]
  growth: 11.7%
[5]
  growth: 53.8%
[6]
  growth: 56.1%
[7]
  growth: 41.2%
[8]
  growth: 40.5%
[9]
  growth: 66.3%
[10]
  growth: 67.7%

## COC1=CC(c2ccc[nH]2)=N/C1=C\c1[nH]c(C)c(C(=O)OCCn2cc(CCC[C@@H]3Cc4cc(O)ccc4C4CC[C@]5(C)[C@@H](O)CC[C@H]5C43)nn2)c1C (stereo not given in full)
[1]
  growth: 80.8%
[2]
  growth: 85.7%
[3]
  growth: 82%
[4]
  growth: 88.6%
[5]
  growth: 53.3%
[6]
  growth: 67.8%
[7]
  growth: 92.1%
[8]
  growth: 82.2%
[9]
  growth: 62.5%
[10]
  growth: 80.5%

## Cc1ccc(O)c(C(=O)c2ccccc2Cl)c1
[1]
  growth: 94.3%
[2]
  growth: 100%
[3]
  growth: 109%
[4]
  growth: 98.3%
[5]
  growth: 109%
[6]
  growth: 112%
[7]
  growth: 102%
[8]
  growth: 104%
[9]
  growth: 99.1%
[10]
  growth: 138%

## O=c1[nH]nc(-c2ccc(Cl)cc2)cc1Cc1ccccc1
[1]
  growth: 92.3%
[2]
  growth: 79.9%
[3]
  growth: 155%
[4]
  growth: 90.5%
[5]
  growth: 104%
[6]
  growth: 86.2%
[7]
  growth: 35%
[8]
  growth: 42.1%
[9]
  growth: 96.9%
[10]
  growth: 116%

## C/C(Cc1ccc(Cl)cc1)=C(/c1ccc(Cl)cc1)c1ccc(OCCN(C)C)cc1
[1]
  growth: 73.2%
[2]
  growth: 104%
[3]
  growth: 91.2%
[4]
  growth: 99.2%
[5]
  growth: -46.9% (active)
[6]
  growth: 72%
[7]
  growth: 80.6%
[8]
  growth: 57.8%
[9]
  growth: 61.7%
[10]
  growth: -59.2% (active)

## COc1ccc(/C=C2\COc3ccc(O)cc3C2=O)cc1OC
[1]
  growth: 105%
[2]
  growth: 97%
[3]
  growth: 90.4%
[4]
  growth: 76%
[5]
  growth: 67.6%
[6]
  growth: 59.1%
[7]
  growth: 35.2%
[8]
  growth: 91.2%
[9]
  growth: 88.2%
[10]
  growth: 93.9%

## COc1cc2oc(-c3cccc(C(=O)Nc4ccc(C)cc4)c3)cc(=O)c2c(OC)c1OC
[1]
  growth: 44.6%
[2]
  growth: 62.5%
[3]
  growth: 51.1%
[4]
  growth: 22.1%
[5]
  growth: 24.9%
[6]
  growth: 22%
[7]
  growth: 6.72% (active)
[8]
  growth: 33.8%
[9]
  growth: 22.1%
[10]
  growth: 1.73% (active)

## Clc1ccc(/C=N\N=c2\scc(-c3ccc(Cl)cc3)n2/N=C/c2ccc(Cl)cc2)cc1
[1]
  growth: 94.4%
[2]
  growth: 111%
[3]
  growth: 95.7%
[4]
  growth: 107%
[5]
  growth: 97.9%
[6]
  growth: 106%
[7]
  growth: 68.7%
[8]
  growth: 75.7%
[9]
  growth: 98.1%
[10]
  growth: 113%

## COc1ccc(NC(=O)C(=O)c2c[nH]c3ccc(F)cc23)cc1
[1]
  growth: 97.8%
[2]
  growth: 101%
[3]
  growth: 73%
[4]
  growth: 103%
[5]
  growth: 90.7%
[6]
  growth: 99.2%
[7]
  growth: 85.1%
[8]
  growth: 78.7%
[9]
  growth: 56.1%
[10]
  growth: 104%

## COc1ccc(/C(C)=C(\c2ccc(Cl)cc2)c2ccc(OCCN3CCCCCC3)cc2)cc1F
[1]
  growth: 54.1%
[2]
  growth: 71%
[3]
  growth: 83.3%
[4]
  growth: 36.3%
[5]
  growth: 8.63% (active)
[6]
  growth: 73.3%
[7]
  growth: 65.9%
[8]
  growth: 55%
[9]
  growth: 4.15% (active)
[10]
  growth: 22.3%

## COc1ccc(OC)c(C(=O)Nc2cccc(-c3cc(=O)c4ccccc4o3)c2)c1
[1]
  growth: 92.8%
[2]
  growth: 92.4%
[3]
  growth: 86.9%
[4]
  growth: 89.1%
[5]
  growth: 90%
[6]
  growth: 93.7%
[7]
  growth: 68.1%
[8]
  growth: 88.8%
[9]
  growth: 92.6%
[10]
  growth: 104%

## Clc1ccc(-c2cn(-c3ccccc3)c(-c3ccccc3)n2)cc1
[1]
  growth: 85.2%
[2]
  growth: 80.9%
[3]
  growth: 95.9%
[4]
  growth: 76.9%
[5]
  growth: 104%
[6]
  growth: 68.7%
[7]
  growth: 55.2%
[8]
  growth: 71.3%
[9]
  growth: 81.3%
[10]
  growth: 107%

## CCOC(=O)c1nnn(C(Cc2ccccc2Cl)C(=O)OCC)c1C (stereo not given)
[1]
  growth: 105%
[2]
  growth: 103%
[3]
  growth: 108%
[4]
  growth: 93.4%
[5]
  growth: 101%
[6]
  growth: 93.5%
[7]
  growth: 68.9%
[8]
  growth: 82.6%
[9]
  growth: 102%
[10]
  growth: 105%

## O=C1/C(=C/c2ccccc2[N+](=O)[O-])COc2ccc(O)c(O)c21
[1]
  growth: -4.09% (active)
[2]
  growth: -8.66% (active)
[3]
  growth: 33.3%
[4]
  growth: 30.3%
[5]
  growth: 0.563% (active)
[6]
  growth: -9.78% (active)
[7]
  growth: -45.2% (active)
[8]
  growth: 30.8%
[9]
  growth: 10.6%
[10]
  growth: -32.6% (active)

## COc1cc(C(=O)Nc2cc(O)c(CC=C(C)C)c(O)c2)cc2c1O[C@]1(C)CC[C@@H](O)C(C)(C)[C@H]1C2
[1]
  growth: 38.7%
[2]
  growth: 47.6%
[3]
  growth: 66.4%
[4]
  growth: 6.01% (active)
[5]
  growth: 15.6%
[6]
  growth: -5.08% (active)
[7]
  growth: 10%
[8]
  growth: 18.5%
[9]
  growth: -11.7% (active)
[10]
  growth: -11.8% (active)

## CCCCN(Cc1ccc(C(=O)NO)cc1)C(=O)Nc1ccc(OCCCCCCCCCn2cc(CCCCC(=O)N[C@H](C(=O)N3C[C@H](O)C[C@H]3C(=O)NCc3ccc(-c4scnc4C)cc3)C(C)(C)C)nn2)cc1
[1]
  growth: 33.4%
[2]
  growth: 46.1%
[3]
  growth: 63.7%
[4]
  growth: 39.7%
[5]
  growth: 11.6%
[6]
  growth: -11.4% (active)
[7]
  growth: 19.5%
[8]
  growth: 86.8%
[9]
  growth: 69.8%
[10]
  growth: 36.9%
